Screening data from PubChem.
Sampled rows, rich in hits. Any-hit rate of the full collection: about 19%.
IL1B secr inh – qHTS for Inhibitors of Inflammasome Signaling: IL-1-beta AlphaLISA Primary Screen. THP-1 LPS/ATP IL-1B secretion, AlphaLISA, 16 h; stronger effect = lower value. activity change, % at 57.5 µM. 360,000 tested, 4.7% active. AID 743279, 2014; in the data active = activity change below about -50%; inconclusive = mostly about -30% to -49%; also: % is scaled to controls: 0 for no effect and ±100 for the full control effect
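THP-1 cells pretreated 1 hr with compounds (up to 57.5 uM final), then stimulated with LPS (250 ng/mL final) plus ATP (1.25 mM final); secreted IL-1B measured by AlphaLISA after 16 hr, decreased signal indicating inhibition.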
HepG2 tox – qHTS for Inhibitors of TGF-b: Cytotox Counterscreen; 410,000 tested, 0.76% active; Potency, µM (doses to about 46.1 µM), for inactives: top-dose activity change, negative = cytotoxicity, hits mostly cytotoxic; HepG2 CAGA-GFP viability, ATP luminescence, 18 h; also: potency is read from the fitted curve at half-maximal effect
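HepG2 CAGA-GFP cells (1000/well, DMEM with 1% FBS) received compound, then TGF-beta at 500 pg/mL final, and were incubated 18 hours at 37 degrees C. Viability was read by CellTiter-Glo luminescence. Media-only wells were set as complete cell-killing and DMSO as no toxicity.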
TDP1 inh – qHTS Assay for Inhibitors of Tyrosyl-DNA Phosphodiesterase (TDP1). Tyrosyl-DNA phosphodiesterase 1 (Homo sapiens), Q9NUW8. recombinant TDP1, AlphaScreen DNA substrate cleavage. Potency, µM (highest dose often 130 µM), inactives show at the highest dose activity change, negative = inhibition, most hits filed as inhibitors. 350,000 tested, 0.28% active; also: potency is read from the fitted curve at half-maximal effect; % is scaled to controls: 0 for no effect and ±100 for the full control effect; nearly all actives have a fitted effect of over 40% in size
Target sequence (Q9NUW8 whole entry, looked up): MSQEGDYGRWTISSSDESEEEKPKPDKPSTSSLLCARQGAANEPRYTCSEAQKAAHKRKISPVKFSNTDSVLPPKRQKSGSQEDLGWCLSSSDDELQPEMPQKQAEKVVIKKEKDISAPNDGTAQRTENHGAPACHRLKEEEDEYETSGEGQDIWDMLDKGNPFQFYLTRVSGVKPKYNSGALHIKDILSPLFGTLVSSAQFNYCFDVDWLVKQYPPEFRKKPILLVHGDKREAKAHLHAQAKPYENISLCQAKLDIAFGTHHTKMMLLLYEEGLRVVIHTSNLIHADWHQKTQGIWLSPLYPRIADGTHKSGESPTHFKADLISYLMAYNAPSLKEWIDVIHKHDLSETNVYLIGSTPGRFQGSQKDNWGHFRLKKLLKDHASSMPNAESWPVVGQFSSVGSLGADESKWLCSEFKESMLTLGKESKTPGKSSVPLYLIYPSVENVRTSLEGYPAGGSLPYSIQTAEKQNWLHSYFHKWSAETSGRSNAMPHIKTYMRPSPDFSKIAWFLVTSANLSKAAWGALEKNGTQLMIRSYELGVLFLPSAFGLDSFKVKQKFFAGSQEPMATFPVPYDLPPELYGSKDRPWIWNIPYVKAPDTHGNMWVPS
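Steps: enzyme plus compound, 15 min RT; add biotin/phosphotyrosine-FITC oligonucleotide (15 nM final), react 5 min; add donor/acceptor beads (10 ug/ml final), 10 min; read AlphaScreen. Tdp1 at 1 nM final.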
TDP1 cell noCPT – qHTS for Inhibitors of human tyrosyl-DNA phosphodiesterase 1 (TDP1): qHTS in cells in absence of CPT | DT40 Tdp1-/- hTDP1 cells, no CPT, ATP luminescence, 48 h | Potency, µM (top dose mostly 46.2 µM), inactives show at the top dose activity change, negative = growth inhibition, actives largely listed as inhibitors | 420,000 tested, 15% active | AID 686978, 2013; also: potency is read from the fitted curve at half-maximal effect; % is scaled to controls: 0 for no effect and ±100 for the full control effect; nearly all actives have a fitted effect of over 55% in size
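Chicken DT40 Tdp1-/- cells complemented with human TDP1, screened without camptothecin (DMSO vehicle only), 400 cells/well. Compounds pin-transferred, cells incubated at 37 °C for at least 48 hr. Growth read as ATP-dependent luminescence (CellTiter-Glo, 30 min at RT).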
TDP1 cell CPT – qHTS for Inhibitors of human tyrosyl-DNA phosphodiesterase 1 (TDP1): qHTS in cells in presence of CPT | 420,000 tested, 12% active | Potency, µM (highest dose often 46.2 µM), for the others: at the highest dose activity change, negative = growth inhibition, actives largely listed as inhibitors | chicken DT40 Tdp1-/-;hTDP1 cells + 20 nM CPT, ATP luminescence, 48 h | AID 686979, 2013; also: potency is read from the fitted curve at half-maximal effect; % is scaled to controls: 0 for no effect and ±100 for the full control effect; nearly all actives have a fitted effect of over 55% in size
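Chicken DT40 Tdp1-/- cells complemented with human TDP1, 400 cells/well, exposed to compounds plus 20 nM camptothecin for at least 48 h at 37 C; viability read as ATP content by CellTiter-Glo luminescence.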
TGFb SMAD3 inh – qHTS for Inhibitors of TGF-b. 410,000 tested, 1.2% active. Potency, µM (doses to about 46.1 µM), for the others: top-dose activity, negative = inhibition, hits mostly inhibitors. AID 588855, 2011. HepG2 CAGA-GFP TGF-b/SMAD3 reporter, GFP fluorescence, 18 h; TGF-beta stimulated, 500 pg/mL final; also: potency is read from the fitted curve at half-maximal effect; % is scaled to controls: 0 for no effect and ±100 for the full control effect; nearly all actives have a fitted effect of over 65% in size
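HEPG2 CAGA-GFP, 1000 cells/well; 2 h settle, 37 C; cpd via pin tool; TGF-b 500 pg/mL final; 18 h, 37 C; GFP imaging ex488/em500-530; %Activity normalised to -TGF-b and +DMSO controls; CRC fit, curve class.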
* = called active by the depositor; ? = inconclusive; nt = not tested or not shown; ! = not confirmed by another sample; [ ] = dose if it differs, or a comment. Unless noted, calls follow the shape of the dose curve; as a rule, active = well fitted curve in the direction sought with a large enough effect; inconclusive = small, poorly fitted or top-dose-only effect, or another doubt; inactive = no such curve, though single readings can be large; an effect the other way counts as inactive or inconclusive.

SMILES	IL1B secr inh	HepG2 tox	TDP1 inh	TDP1 cell noCPT	TDP1 cell CPT	TGFb SMAD3 inh
O=C(CNC(=O)c1cccc(F)c1)NC1CC1	2	-21%	0%	-3%	-2%	-4%
COc1ccccc1CN1CCSCC1	-3	-12%	-12%	4%	-16%	27%
Cc1ccn2c(-c3csc(NCc4ccco4)n3)c(C)nc2c1	-20	-34%	4%	18µM*	15µM*	-8%
CC1CCCC(C)N1C(=O)COC(=O)CNC(=O)c1ccccc1F (centres undefined)	-13	20%	2%	10%	-3%	3%
O=C(NC(CC(=O)N1CCN(c2ccc([N+](=O)[O-])cc2)CC1)c1ccccc1)c1ccccc1Cl (centres undefined)	-16	-27%	5%	16µM*	?	-22%
Clc1ccc(N(CC2CO2)CC2CO2)cc1 (centres undefined)	-24	4%	nt	0.65µM*	0.46µM*	-5%
COc1ccc(CNC(=O)C[C@H]2C[C@H](C(=O)N3CCCCC3)[C@@]3(C)c4[nH]c5ccc(Cl)cc5c4CCN3C2=O)cc1OC	-56*	-25%	0%[56.1 µM]	12µM*	18µM*	?
COCCNC(=O)c1cc2c(s1)-c1ccc(Cl)cc1SC2	-57*	-16%	nt	?	-17%	-28%
CCN(CCCNC(=O)C1CCC(=O)N1Cc1ccccc1Cl)c1cccc(C)c1 (centres undefined)	0	-6%	2%	23µM*	16µM*	-22%
Cc1ccc2c(c1)N(CC(=O)NCCCc1ccccc1)C(=O)c1cccnc1O2	-18	-3%	nt	?	?	1%
O=C(O)c1ccc(N=C2c3ccccc3-c3ccccc32)cc1	-4	6%	nt	19%	9%	8%
CCCCCCCCCCCC[n+]1ccc(/C=C/c2c[nH]c3ccccc23)c2ccccc21	nt	-58%	nt	2.2µM*	2.5µM*	?
CCC(NC(=S)NC1CCCCC1)c1ccc(C)cc1 (centres undefined)	nt	nt	2%	nt	nt	nt
COc1ccc(CNc2cc(C)nc3ncnn23)c(OC)c1	2	-4%	4%	10µM*	?	-21%
COc1ccc(CNS(=O)(=O)c2ccc3c(c2)NC(=O)C(C)S3)cc1 (centres undefined)	10	-36%	-1%	?	?	-57%
COc1ccc(NC(=S)N/N=C2/CCCc3c(C)cc(C)cc32)cc1	22	1%	-4%	-27%	1%	11%
Cc1nc(SCc2nc3ccccc3[nH]2)c2oc3cc([N+](=O)[O-])ccc3c2n1	nt	-36%	3%	nt	nt	?
CCN(CC)CCN(C(=O)c1ccc(S(=O)(=O)N(C)C2CCCCC2)cc1)c1nc2ccc(OC)cc2s1	-77*	-10%	6%	-5%	?	3%
CCc1ccccc1-n1c(C)nc2cc(C(=O)NCCc3ccc(Cl)cc3)ccc21	nt	-19%	8%	?	?	?
O=C(Nc1ccc(Cl)cc1N1CCOCC1)C1CCCO1 (centres undefined)	0	4%	1%	-1%	-5%	25%
Oc1cc2ccccc2cc1-c1n[nH]c(=S)n1Cc1ccco1	-4	2%	10%	4%	-23%	-8%
C#CCOCCOCCOCCNc1nc(N2CCN(C(=O)CCCCCCCCCCNC(=O)Cn3cc(CCCCCN)nn3)CC2)nc(N2CCN(C(=O)CCCCCCCCCCNC(=O)Cn3cc(C[C@@H](C)O)nn3)CC2)n1	-77*	-39%	14%	?	?	?
Cc1ccc2nc(-c3cccc(NC(=O)c4cccc5ccccc45)c3)oc2c1	nt	-6%	-2%	?	?	-17%
CCOC(=O)C1(Cc2cccc(Cl)c2)CCCN(C(=O)c2ccc(COC)s2)C1 (centres undefined)	?	1%	-2%	21µM*	23µM*	-11%
COc1ccc(-c2nc3ccccc3s2)cc1NC(=O)c1cccc([N+](=O)[O-])c1C	nt	3%	3%	-11%	-14%	23%
SMILES	IL1B secr inh	HepG2 tox	TDP1 inh	TDP1 cell noCPT	TDP1 cell CPT	TGFb SMAD3 inh
C=C1/C(=C\C=C2/CCC[C@]3(C)[C@@H]([C@H](C)CCCC(C)(C)O)CC[C@@H]23)C[C@@H](O)C[C@@H]1O	nt	nt	2%	nt	nt	nt
CCCCC#CC1C=CC(OC(C)=O)C(COC(C)=O)O1 (centres undefined)	nt	nt	1%[21 µM]	nt	nt	nt
O=C(COC(=O)c1ccc(F)cc1Cl)NC(=O)NC1CCCC1	-8	-16%	1%	-29%	-24%	-13%
CC1CCc2c(sc(Nc3nc4c(F)cccc4s3)c2C(N)=O)C1 (centres undefined)	-78*	-17%	0%	16µM*	?	?
O=C(c1ccc(Cl)c(S(=O)(=O)N2CCCC2)c1)N1CCCC(C(F)(F)F)C1 (centres undefined)	0	7%	0%	?	-23%	11%
COC(=O)c1ccc(/C=C(\C#N)C(=O)NC(C)c2ccccc2)cc1 (centres undefined)	-97*	-43%	4%	10µM*	9.2µM*	-14%
CCOc1ccc(C(=O)C2CCN(CC(=O)Nc3ccccc3N3CCOCC3)CC2)cc1	-25	-13%	7%	18µM*	16µM*	14µM*
CC1CCN(S(=O)(=O)c2ccc3c(ccc(=O)n3CC(=O)Nc3cccc(F)c3)c2)CC1	nt	-26%	0%	13µM*	15µM*	?
Clc1cccc(C2=NC(c3cccs3)=Nc3ccc(Br)cc3N2)c1	nt	-24%	9%	15µM*	16µM*	-1%
CC(=O)N1CCOc2ccc(S(=O)(=O)N3CCN(c4cc(C)ccc4C)CC3)cc21	48	-10%	2%	-10%	-19%	?
COC(=O)C12OCC34C(CC5C(C)=C(O)C(=O)CC5(C)C3C(O)C1O)OC(=O)C(OC(=O)C=C(C)C)C24 (centres undefined)	nt	0%	nt	0.15µM*	0.065µM*	-54%
O=C(NC1CCCCC1)C(c1cccs1)N(Cc1cccs1)C(=O)c1cccs1 (centres undefined)	-66*	-2%	0%	16µM*	18µM*	-13%
CCN(CC)C(=O)[C@H]1C[C@H](CC(=O)NCCc2ccccn2)C(=O)N2CCc3c([nH]c4ccc(Cl)cc34)[C@]12C	-19	-10%	1%[56.1 µM]	21µM*	?	?
CCOC(=O)c1cccc(NC(=O)c2ccc3nc(CCc4ccccc4)oc3c2)c1	nt	-5%	-2%	?	?	0%
CCN1CCc2c(sc(NC(=O)Cc3ccccc3)c2C(=O)OC)C1	?	-3%	nt	?	12µM*	-11%
